PubChem BioAssay (NCATS)
Inconclusive results are not listed. Unmarked numbers belong to inactive results. Calls of active or inactive are those of the source. The call rests on the fitted dose curve; in most records, active means well fitted inhibition curve with a large enough effect; inconclusive means small, poorly fitted or top-dose-only effect; inactive means no such curve, though single readings can be large or run the other way.

Assay: Primary qHTS for inhibitors of nuclear receptor binding SET domain protein 2 (NSD2) in an RCH-ACV wild type WT cells (2C) (AID 1645877); further: nearly all actives have a fitted effect of over 70% in size
Conditions: RCH-ACV (leukaemia line) NSD2 WT (2C) viability, CellTiter-Glo, 72 h; series mostly up to 44.9 µM; activity change, negative = cell killing: at the top concentration
On the % scale 0 is the no-effect control and ±100 the full control effect.

| Compound | activity change, negative = cell killing | outcome |
| --- | --- | --- |
| CC1(C)CC[C@]2(C(=O)O)CC[C@]3(C)C(=CCC4[C@@]5(C)CC[C@H](O)C(C)(C)C5CC[C@]43C)C2C1 (some centres undefined) | -6.49% [at 17.3 µM] |  |
| CC(=O)OCC1=CCC2C(C)(C)CCCC2(C)C12CCC(C)(CC(=O)O)O2 (centres undefined) | -18.7% |  |
| CC(O)C(O)/C=C/C=C/C(=O)O[C@@H]1C=C(C(=O)O)[C@](O)(CO)[C@@]2(C)CCCC(C)(C)[C@H]12 (some centres undefined) | -14.1% [at 17.3 µM] |  |
| C=C(COC(=O)CC(C)C)C1Cc2cc(C(C)=O)ccc2O1 (centres undefined) | -12.1% |  |
| C=C(C)[C@@H]1CC[C@]2(C)CC[C@]3(C)C(CCC4[C@@]5(C)CC[C@H](O)C(C)(C)C5CC[C@]43C)C12 (some centres undefined) |  | inactive [at 17.3 µM] |
| CC1=C(CC/C(C)=C/C(=O)O)[C@@]2(C)CCCC(C)(C)C2CC1=O (some centres undefined) | -5.14% |  |
| C[C@@H]1CCC2C(C)(C)[C@H](O)[C@H](O)C[C@]2(C)[C@@]12Cc1c(O)cc3c(c1O2)CN(CCCC(=O)O)C3=O (some centres undefined) | -16.6% [at 17.3 µM] |  |
| CC1(C)CC[C@]2(C(=O)O[C@@H]3O[C@H](CO)[C@@H](O)[C@H](O)[C@H]3O)CC[C@]3(C)C(=CCC4[C@@]5(C)CC[C@H](O[C@@H]6O[C@H](C(=O)O)[C@@H](O)[C@H](O)[C@H]6OC6OC(CO)C(O)C(O)C6O)C(C)(C)C5CC[C@]43C)[C@@H]2C1 (some centres undefined) | -5.08% [at 9.23 µM] |  |
| CC(C)=CCC[C@@](C)(O)[C@H]1CC[C@]2(C)[C@@H]1[C@H](O)CC1[C@@]3(C)CC[C@H](O[C@@H]4O[C@H](CO)[C@@H](O)[C@H](O)[C@H]4O[C@@H]4O[C@H](CO)[C@@H](O)[C@H](O)[C@H]4O)C(C)(C)[C@@H]3CC[C@]12C (some centres undefined) |  | inactive [at 17.3 µM] |
| COc1cc(/C=C/C(=O)O[C@H]2C[C@@H]3C(C(=O)O)=CO[C@@H](O[C@@H]4O[C@H](CO)[C@@H](O)[C@H](O)[C@H]4O)[C@@H]3[C@H]2C)ccc1O |  | inactive [at 17.3 µM] |
| CC1CC=C2C1CC1(O)C(=O)CC2(C)C1(C)CO (centres undefined) | 1.27% |  |
| C[C@H]1/C=C/C=C/C=C/C=C/C=C/[C@@H](O)[C@H](C(=O)O)[C@H](O)C[C@H](O)CCC[C@H](O)C[C@H](O)C[C@H](O)[C@@H](C)C(=O)O[C@@H]1C | 1.52% [at 17.3 µM] |  |
| C=C(C)C1CCC2(C(=O)OC3OC(COC4OC(CO)C(O)C(O)C4O)C(OC4OC(C)C(O)C(O)C4O)C(O)C3O)CCC3(C(=O)O)C(CCC4C5(C)CCC(=O)C(C)(C)C5CCC43C)C12 (centres undefined) |  | inactive [at 9.23 µM] |
| CC1(C)CCC[C@@]2(C)[C@H]1[C@H](O)C=C(CO)[C@]2(O)CO |  | inactive |
| CCC(C)C(=O)OC[C@H]1O[C@H](O[C@H]2O[C@H](CO)[C@@H](O)[C@H](O)[C@H]2O)[C@H](O)[C@@H](O)[C@@H]1O (some centres undefined) | 0.741% [at 17.3 µM] |  |
| Cc1c(C)c(NCC(=O)N(C)C2CCN(Cc3ccc(C(N)=O)cc3)CC2)c(C)c(C)c1N | -3.7% |  |
| C=C1C(OC(C)=O)[C@@]23CCC4[C@](C)(C(=O)O)CCC[C@@]4(C)[C@]2(O)CC[C@H]1C3 (some centres undefined) | -22.6% |  |
| COc1ccc(C2(O)c3ccccc3NC(=O)C2OC)cc1 (centres undefined) | -15.7% |  |
| C[C@@H]1[C@H]2[C@H](O[C@@H]3O[C@H](CO)[C@@H](O)[C@H](O)[C@H]3O)OC=C(C(=O)O)[C@H]2C[C@@H]1OC(=O)/C=C/c1ccc(O)cc1 | -16.7% [at 17.3 µM] |  |
| CC1CCC2(C)CCC3(C)C(=CCC4C5(C)CCC(O)C(C)(C(=O)O)C5CCC43C)C2C1C (centres undefined) | -12.1% [at 17.3 µM] |  |

| Compound | activity change, negative = cell killing | outcome |
| --- | --- | --- |
| O=C(/C=C/c1ccc(O)cc1)OC[C@@]1(O)C=C[C@@H]2C(C(=O)O)=CO[C@@H](O[C@@H]3O[C@H](CO)[C@@H](O)[C@H](O)[C@H]3O)[C@@H]21 | -16% [at 17.3 µM] |  |
| CCc1cc(CC[C@]2(C3CCCC3)CC(O)=C(Cc3nc4nc(C)cc(C)n4n3)C(=O)O2)cc(CC)n1 | -6.91% |  |
| COCc1c(O)c(C(=O)O)c(C)c2c1OC(=O)c1c(C)cc(O)c(CO)c1O2 | -19% |  |
| O=C(O)CC/C=C\C[C@H]1CO[C@@H](c2ccccc2Cl)O[C@H]1c1ccccc1O | -3.56% |  |
| CC1OC(OC2C(OC3C(O[C@H]4CC[C@@]5(C)C(CC[C@]6(C)C5CC=C5C7CC(C)(C)CC(O)[C@]7(C)CC[C@]56C)C4(C)C)OC(C(=O)O)C(O)C3O)OCC(O)C2O)C(O)C(O)C1O (some centres undefined) | 4.8% [at 9.23 µM] |  |
| COC(=O)CCC1(C)C(C(C)(C)O)C(O)CC2(C)Oc3c(C)c4c(c(OC)c3CC21)C(=O)OC4 (centres undefined) | -11% [at 17.3 µM] |  |
| C[C@@H]1O[C@@H](O[C@H]2[C@@H]3C=CO[C@@H](O[C@@H]4O[C@H](CO)[C@@H](O)[C@H](O)[C@H]4O)[C@@H]3[C@@]3(CO)O[C@@H]23)[C@H](OC(=O)/C=C/c2ccc(O)cc2)[C@H](O)[C@H]1O | -9.05% [at 17.3 µM] |  |
| C=CC(C)(CC/C=C(\C)C(=O)OC[C@H]1O[C@@H](OC(C)(C=C)CC/C=C(\C)C(=O)O[C@H]2[C@H](O)[C@@H](O)[C@H](OC(C)(C=C)CC/C=C(\C)C(=O)O)O[C@@H]2CO)[C@H](O)[C@@H](O)[C@@H]1O)O[C@@H]1O[C@H](CO)[C@@H](O)[C@H](O)[C@H]1O (some centres undefined) |  | inactive [at 9.23 µM] |
| CC(C)/C=C1/NC(=O)C(C(C)C)n2c1nc1c(O)cccc1c2=O (centres undefined) | -28.1% |  |
| COc1ccc(C2C(C(=O)O)C(C(=O)O)C2c2ccc(OC)cc2O[C@@H]2O[C@H](CO)[C@@H](O)[C@H](O)[C@H]2O)c(O[C@@H]2O[C@H](CO)[C@@H](O)[C@H](O)[C@H]2O)c1 (some centres undefined) | -27% [at 17.3 µM] |  |
| C=C1CC[C@@H]2[C@](C)(CO)[C@H](O[C@@H]3O[C@H](CO)[C@@H](O)[C@H](O)[C@H]3O)CC[C@@]2(C)[C@@H]1C/C=C1/C(=O)OC[C@H]1O | -36.8% [at 17.3 µM] |  |
| CC1(C)OC(=O)CC(O)C2(C)C1CC(=O)C1(C)C2C(O)CC2(C)C(c3ccoc3)OC(=O)C3OC321 (centres undefined) | -8.59% [at 17.3 µM] |  |
| CC1=COC(OC2OC(CO)C(O)C(O)C2O)C2C(CO)CC(OC(=O)/C=C/c3ccc(O)cc3)C12 (centres undefined) | -6.53% [at 17.3 µM] |  |
| C/C(=C\CCC(C)CCO)C(=O)OC[C@H]1O[C@@H](O[C@@H]2OC=C(C(=O)O)[C@H]3CC[C@](C)(O)[C@@H]23)C(O)[C@@H](O)C1O (some centres undefined) |  | inactive [at 17.3 µM] |
| C[C@@H]1CC[C@]2(C(=O)O[C@@H]3O[C@H](CO[C@@H]4O[C@H](CO)[C@@H](O)[C@H](O)[C@H]4O)[C@@H](O)[C@H](O)[C@H]3O)CC[C@]3(C)C(=CCC4[C@@]5(C)CC[C@H](O)[C@](C)(C(=O)O)C5CC[C@]43C)[C@@H]2[C@]1(C)O (some centres undefined) | -8.35% [at 9.23 µM] |  |
| C[C@@H]1C[C@@H](O)[C@@]2(CO)C(CO)=CCC[C@@H]2[C@@]12C[C@@H](c1ccoc1)OC2=O | -9.1% |  |
| COc1cc(/C=C/C(=O)OC[C@H]2O[C@@H](OC3CC(C)=C(C(=O)O)C(C)(C)C3)[C@H](O)[C@@H](O)[C@@H]2O)cc(OC)c1O (some centres undefined) |  | inactive [at 17.3 µM] |
| COc1cc(C(CO)CO[C@@H]2O[C@H](CO)[C@@H](O)[C@H](O)[C@H]2O)ccc1O (some centres undefined) | -11.5% |  |
| C/C=C1/[C@H](O[C@@H]2O[C@H](CO)[C@@H](O)[C@H](O)[C@H]2O)OC=C(C(=O)OC)[C@H]1CC(=O)OCCc1ccc(O)c(O)c1 | -29% [at 17.3 µM] |  |
